Data as given in PubChem BioAssay (NCI).
Compounds without any hit were thinned out: in the full panel of roughly 83,000, 20% have a hit.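 How to read the values: 0–100, growth inhibition (40 = 60% inhibited); 0, no net growth; -100 to 0, cell death (-40 = 40% of starting cells died; -100 = all dead).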 The source made the active and inactive calls. How the source made its calls: active means growth percent below 10; inactive means the rest.

Tests used:
Assay in all cases: NCI-60 one-dose screen, 48 h (100 = growth as untreated, 0 = no growth, -100 = all killed)
Conditions in all cases: 10 µM unless noted
T-47D breast = tested on: T-47D breast
BT-549 breast = tested on: BT-549 breast
MDA-MB-435 melanoma = tested on: MDA-MB-435 melanoma
SW-620 colon = tested on: SW-620 colon
HCT-116 colon = tested on: HCT-116 colon
HCC-2998 colon = tested on: HCC-2998 colon
KM12 colon = tested on: KM12 colon
MCF7 breast = tested on: MCF7 breast

Measured: growth

O=C(Nc1ccc(F)cc1)c1ccccc1
inactive: T-47D breast 104% | BT-549 breast 84.8% | MDA-MB-435 melanoma 97.3% | SW-620 colon 101% | HCT-116 colon 103% | HCC-2998 colon 109% | KM12 colon 104%

CC1(C)S[C@@H]2[C@H](NC(=O)[C@H](C(=O)O)c3cccs3)C(=O)N2[C@H]1C(=O)O
inactive: T-47D breast 102% | BT-549 breast 96.2% | MDA-MB-435 melanoma 106% | SW-620 colon 113% | HCT-116 colon 108% | HCC-2998 colon 103% | KM12 colon 106%

CCOC(=O)c1c[nH]c2cc(OCC3CC3)c(OCC3CC3)cc2c1=O
inactive: T-47D breast 109% | BT-549 breast 113% | MDA-MB-435 melanoma 107% | SW-620 colon 100% | HCT-116 colon 111% | HCC-2998 colon 107% | KM12 colon 95.7%

NC(=O)c1c(NC(=O)COC(=O)Cc2ccccc2F)sc2c1CCC2
inactive: T-47D breast 88.8% | BT-549 breast 106% | MDA-MB-435 melanoma 105% | SW-620 colon 97.4% | HCT-116 colon 114% | HCC-2998 colon 114% | KM12 colon 105%

CCn1cc(-c2ccnc(NCCNS(=O)(=O)c3ccc(Br)cc3)c2)c(-c2cccc(OC)c2)n1
inactive: T-47D breast 16.3% | BT-549 breast 99.7% | MDA-MB-435 melanoma 83.7% | SW-620 colon 81.7% | HCT-116 colon 51.6% | HCC-2998 colon 111% | KM12 colon 82.8%

O=S(=O)(NCCNc1nccc(-c2c(-c3cccc(F)c3)nc3occn23)n1)c1ccc(C(F)(F)F)cc1
inactive: T-47D breast 61.9% | BT-549 breast 106% | MDA-MB-435 melanoma 76.3% | SW-620 colon 101% | HCT-116 colon 76.5% | HCC-2998 colon 125% | KM12 colon 92%

O=S(=O)(NCCCNc1nccc(-c2c(-c3cccc(F)c3)nc3occn23)n1)c1cccc2ccccc12
active: T-47D breast 4.4% | HCC-2998 colon 2.75%
inactive: BT-549 breast 45% | MDA-MB-435 melanoma 15.7% | SW-620 colon 24.2% | HCT-116 colon 23.4% | KM12 colon 15.7%

COc1c(C(C)=O)c(OCCCCOc2c(C(C)=O)c(OC)c3ccoc3c2OC)c(OC)c2occc12
inactive: T-47D breast 23% | BT-549 breast 98.8% | MDA-MB-435 melanoma 57.9% | SW-620 colon 93.4% | HCT-116 colon 78% | HCC-2998 colon 76.7%

CC(C)C1=NOC(=O)C1=Cc1cn(-c2ccccc2)nc1-c1cccc([N+](=O)[O-])c1
inactive: T-47D breast 84.5% | BT-549 breast 109% | MDA-MB-435 melanoma 80% | SW-620 colon 57.8% | HCT-116 colon 34.7% | HCC-2998 colon 87.3% | KM12 colon 87%

CC(C)C1=NOC(=O)C1=Cc1cn(-c2ccccc2)nc1-c1ccccc1
inactive: T-47D breast 76.2% | BT-549 breast 114% | MDA-MB-435 melanoma 73.2% | SW-620 colon 60.1% | HCT-116 colon 28.9% | HCC-2998 colon 91.8% | KM12 colon 79.5%

COc1ccc(N(c2nc(-c3ccc([N+](=O)[O-])cc3)cs2)C(C)C)cc1
inactive: T-47D breast 53.4% | BT-549 breast 97% | MDA-MB-435 melanoma 89% | SW-620 colon 88.1% | HCT-116 colon 76.3% | HCC-2998 colon 101% | KM12 colon 75.7%

COc1ccc2c3ccnc(C(F)(F)F)c3n(CCCCN)c2c1
inactive: T-47D breast 52.1% | BT-549 breast 52.4% | MDA-MB-435 melanoma 45.9% | SW-620 colon 38.5% | HCT-116 colon 16.5% | HCC-2998 colon 95.7% | KM12 colon 54.8%

c1nc(N2CCOCC2)c2[nH]ccc2n1
inactive: T-47D breast 112% | BT-549 breast 101% | MDA-MB-435 melanoma 112% | SW-620 colon 111% | HCT-116 colon 103% | KM12 colon 115%

O=[N+]([O-])c1cccc(/C=C/c2ccc3ccccc3n2)c1
inactive: T-47D breast 79.5% | BT-549 breast 73.7% | MDA-MB-435 melanoma 79.8% | SW-620 colon 85.5% | HCT-116 colon 82.4% | HCC-2998 colon 81% | KM12 colon 82.7%

O=C(N/N=C1\c2ccccc2-c2cccc(C(=O)O)c21)c1ccc(O)cc1
inactive: T-47D breast 104% | BT-549 breast 83.7% | MDA-MB-435 melanoma 99.1% | SW-620 colon 84.3% | HCT-116 colon 99.4% | HCC-2998 colon 98.9% | KM12 colon 105%

CCN(CC)c1ccc2cc(C(Nc3ccc(Cl)cc3)c3nnnn3C(C)(C)C)c(=O)oc2c1 (configuration not stated)
inactive: T-47D breast 71.7% | BT-549 breast 103% | MDA-MB-435 melanoma 87.8% | SW-620 colon 100% | HCT-116 colon 92% | HCC-2998 colon 105% | KM12 colon 88.7%

CCN(CC)CCS(=O)(=O)CCNc1ccnc2cc(Cl)ccc12
active: BT-549 breast -0.495% | SW-620 colon 7.17% | HCT-116 colon 6.59% | HCC-2998 colon -13.5%
inactive: T-47D breast 43.4% | MCF7 breast 26.9%

COc1cc2c(=O)[nH]c3cc([N+](=O)[O-])ccc3c2cc1[N+](=O)[O-]
inactive: T-47D breast 49.1% | BT-549 breast 50.4% | SW-620 colon 35.5% | MCF7 breast 16.5% | HCT-116 colon 21.5% | HCC-2998 colon 62.8%

Cc1cccc(C[C@H](NC(=O)Nc2ccc(Cl)cc2F)C(=O)N[C@@H]2C(=O)N3C[C@H](OC(=O)CCN(C)C)C[C@H]3C(=O)N3CCCC[C@H]3C(=O)N[C@@H](C)C(=O)N3C[C@H](C)C[C@H]3C(=O)O[C@H]2C)c1
inactive: T-47D breast 13.8% | MDA-MB-435 melanoma 14.6% | SW-620 colon 30.2% | HCC-2998 colon 19% | KM12 colon 23%
active: BT-549 breast 4.55% | HCT-116 colon -29%

N/C(=N\c1nc2ccccc2[nH]1)NC(=O)Cc1cccc2ccccc12
inactive: T-47D breast 71.4% | BT-549 breast 85.3% | MDA-MB-435 melanoma 94.3% | SW-620 colon 85.6% | HCT-116 colon 67.4% | HCC-2998 colon 103% | KM12 colon 82%

CC1(C)NCCC[C@]2(C)[C@H]3C=CC4=C5C[C@](C)(CO)CC[C@]5(C)CC[C@@]4(C)[C@]3(C)CC[C@@H]12
active: T-47D breast -63.9% [100 µM] | BT-549 breast -87.9% [100 µM] | MDA-MB-435 melanoma -95.6% [100 µM] | SW-620 colon -80.7% [100 µM] | HCT-116 colon -77.4% [100 µM] | HCC-2998 colon -78.8% [100 µM] | KM12 colon -85.5% [100 µM]

Cc1cc(SC#N)ncn1
inactive: T-47D breast 104% | BT-549 breast 126% | MDA-MB-435 melanoma 107% | SW-620 colon 106% | HCT-116 colon 99.5% | KM12 colon 104%

Cc1ccc(S(=O)(=O)NCCCNc2nccc(-c3c(-c4cccc(F)c4)nc4occn34)n2)cc1
inactive: T-47D breast 39.5% | BT-549 breast 92.1% | MDA-MB-435 melanoma 43.4% | SW-620 colon 76.8% | HCT-116 colon 53.6% | HCC-2998 colon 117% | KM12 colon 77.6%

CC(C)C1=NOC(=O)C1=Cc1cn(-c2ccccc2)nc1-c1ccc(Cl)cc1
inactive: T-47D breast 74.6% | BT-549 breast 117% | MDA-MB-435 melanoma 76.4% | SW-620 colon 61.4% | HCT-116 colon 50.4% | HCC-2998 colon 72.5% | KM12 colon 91.7%

CC(C)C1=NOC(=O)C1=Cc1cn(-c2ccco2)nc1-c1ccccc1
inactive: T-47D breast 49% | BT-549 breast 116% | MDA-MB-435 melanoma 91.9% | SW-620 colon 84% | HCT-116 colon 58.2% | HCC-2998 colon 101%

Nc1cc(N)c(N=Nc2ccc(S(=O)(=O)O)cc2)cc1N=Nc1ccc(-c2ccc(N=Nc3ccc(O)c(C(=O)O)c3)cc2)cc1
inactive: T-47D breast 90.1% | BT-549 breast 113% | MDA-MB-435 melanoma 100% | SW-620 colon 105% | HCT-116 colon 102% | HCC-2998 colon 104% | KM12 colon 101%

O=C(Nc1cccnc1)c1ccc2ccc3ccc(C(=O)Nc4cccnc4)nc3c2n1
active: HCT-116 colon 4.76% | HCC-2998 colon 3.41% | KM12 colon 5.81%
inactive: T-47D breast 37.2% | BT-549 breast 34.7% | MDA-MB-435 melanoma 24.9% | SW-620 colon 11%

CCOC(=O)c1nn(C2CCCCO2)c2ccc(NC(=O)CN3CCOCC3)cc12 (configuration not stated)
inactive: T-47D breast 98.9% | BT-549 breast 101% | SW-620 colon 104% | MCF7 breast 97.3% | HCT-116 colon 90.5% | HCC-2998 colon 109% | KM12 colon 105%

Clc1ccccc1/C=N\Nc1ccccn1
inactive: T-47D breast 62.1% | BT-549 breast 114% | SW-620 colon 102% | MCF7 breast 28.4% | HCT-116 colon 107% | HCC-2998 colon 111% | KM12 colon 87.2%

COc1ccc(/C=C(/C(=O)c2ccc(Cl)cc2)C(=O)C(F)(F)F)cc1
inactive: T-47D breast 90.3% | BT-549 breast 111% | SW-620 colon 101% | MCF7 breast 77.2% | HCT-116 colon 101% | HCC-2998 colon 93.4% | KM12 colon 91.6%

Cc1c(Cn2cc(COc3ccc(Br)cc3)nn2)c(C)c(Cn2cc(COc3ccc(Br)cc3)nn2)c(C)c1Cn1cc(COc2ccc(Br)cc2)nn1
inactive: T-47D breast 70.2% | BT-549 breast 97.1% | SW-620 colon 85% | MCF7 breast 90% | HCT-116 colon 92.3% | HCC-2998 colon 114% | KM12 colon 99.8%

CCn1cc(-c2[nH]c(=S)ncc2-c2ccc(Cl)cc2)c(-c2ccc(Br)cc2)n1
inactive: T-47D breast 59.3% | BT-549 breast 91.2% | SW-620 colon 103% | MCF7 breast 84.8% | HCT-116 colon 72.6% | HCC-2998 colon 99.5% | KM12 colon 94%

CCOC(=O)C(=Cc1ccccc1[N+](=O)[O-])C(=O)OCC
active: HCT-116 colon 7.82%
inactive: T-47D breast 25.5% | MDA-MB-435 melanoma 15.6% | SW-620 colon 19.2% | MCF7 breast 10.4%

O=C(O)CSCc1nnc2n(Cc3ccccc3)c(=O)c3c4c(sc3n12)CCCC4
inactive: T-47D breast 85% | BT-549 breast 101% | SW-620 colon 107% | MCF7 breast 110% | HCT-116 colon 144% | HCC-2998 colon 98.1% | KM12 colon 109%

CCOC(=O)C1=C(C(=O)c2ccc(Br)cc2)C(c2ccc(Br)cc2)NC(=S)N1 (configuration not stated)
inactive: T-47D breast 94.5% | BT-549 breast 101% | SW-620 colon 101% | MCF7 breast 102% | HCT-116 colon 89.8% | HCC-2998 colon 106% | KM12 colon 97.5%
